CYP2C19 inhib – human CYP2C19 inhibition. P33261. actives 21% (n = 96,000). inhibition, % at 5 µM. CYP2C19 Supersomes, luciferin-H EGE luminescence, 30 min;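 active = CYP2C19 inhibition above a set limit at 5 µM in the primary screen, cut at about 50% in these data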;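 also: plate controls were negative control wells for no effect and 2.5 mM tranylcypromine positive control for full effect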
CYP2C19 activ – activators of human cytochrome P450 2C19; recombinant CYP2C19, luciferin-H EGE luminescence; active compounds read high; 0 = fully inhibited enzyme, 1 = untreated enzyme; activation factor at 5 µM; 96,000 tested, under 10 active;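 active = activation factor of at least 2 at 5 µM in the primary screen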;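 also: 0 = wells with 2.5 mM tranylcypromine and 1 = vehicle-only wells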
EphB4 ephrin blk – blocks human EphB4 binding to ephrin-B2; P54760; EphB4 LBD / TNYL-RAW-Alexa532 peptide, fluorescence polarization; inhibition, % at 7 µM; actives 0.15% (n = 97,000); AID 720;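 active = inhibition above the screen-wide mean inhibition plus 3 SD, cut at about 15% in these data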;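 also: 0% = DMSO wells and 100% = excess unlabeled TNYL-RAW peptide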
CYP2C9 activ – activators of human CYP2C9. P11712. recombinant CYP2C9, luciferin-H conversion, luminescence; active compounds read high; factor 1 = untreated enzyme, 0 = blocked. activation factor at 5 µM. actives 1.4% (n = 96,000). AID 1024;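 active = activation factor of 2 or more for CYP2C9 at a 5 µM dose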;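 also: 0 = sulfaphenazole-blocked wells and 1 = vehicle-only wells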
Target sequence (P11712 whole entry, looked up): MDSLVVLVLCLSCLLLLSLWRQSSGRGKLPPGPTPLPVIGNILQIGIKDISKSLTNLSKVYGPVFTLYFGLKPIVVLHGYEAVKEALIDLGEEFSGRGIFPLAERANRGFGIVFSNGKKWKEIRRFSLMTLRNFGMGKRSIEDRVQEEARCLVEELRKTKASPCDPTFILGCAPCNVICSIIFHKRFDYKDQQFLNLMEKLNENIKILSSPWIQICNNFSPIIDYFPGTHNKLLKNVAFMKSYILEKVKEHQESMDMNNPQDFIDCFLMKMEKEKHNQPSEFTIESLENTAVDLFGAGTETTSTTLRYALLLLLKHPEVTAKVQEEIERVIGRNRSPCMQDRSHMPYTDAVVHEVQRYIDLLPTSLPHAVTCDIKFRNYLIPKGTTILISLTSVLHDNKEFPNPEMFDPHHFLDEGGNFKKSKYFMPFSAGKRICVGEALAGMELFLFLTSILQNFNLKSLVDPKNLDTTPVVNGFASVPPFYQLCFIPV
CYP2C9 inhib – blocks human cytochrome P450 2C9; actives 20% (n = 96,000); inhibition, % at 5 µM; P11712; CYP2C9 Supersomes, luciferin-H conversion, luminescence;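 active = blocking of liver enzyme CYP2C9 beyond about 50% at 5 µM, limit read from the data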
* marks the source's active call; other numbers are inactive results; nt = no result shown; ! = not confirmed by another sample. The list is not random: actives were taken first. Their share in the collection is about 27%.

SMILES	CYP2C19 inhib	CYP2C19 activ	EphB4 ephrin blk	CYP2C9 activ	CYP2C9 inhib
Cc1ccc(NC(=O)C2(c3ccccc3)CC2(Cl)Cl)cc1C (stereo not given)	74*	0.3	2	0.7	30
O=C(CC1c2ccccc2Oc2ccccc21)NCc1ccco1	19	0.8	3	0.6	44
C=C(Br)Cn1c(CC)nc2ccccc21	2	1	0	1	-4
CCc1ccc(-c2cc(C(=O)N3N=C(C(F)F)CC3(O)C(F)F)c3ccccc3n2)cc1 (stereo not given)	22	0.8	8	0.2	78*
Cc1ccccc1CSc1nncn1N	3	1	4	0.9	12
Cc1ccc(C(=O)OCC(=O)Nc2sc3c(c2C#N)CCCCC3)cc1NC(=O)c1ccco1	60*	0.4	-10	0.1	92*
O=C(CCN1C(=O)COc2ccccc21)NCCCN1CCN(c2ccccc2F)CC1	4	1	-1	1	3
CCOc1ccc(NC(=O)CSc2nc(C)c3c(c2C#N)CCCC3)cc1	4	1	-6	1.1	-8
O=C(CN1C(=O)C2CC=C(Cl)CC2C1=O)NCc1ccccc1 (stereo not given)	6	0.9	-2	0.9	15
COC(=O)c1ccc2c(=O)n(CCN3CCOCC3)c(SCC(=O)C(C)(C)C)nc2c1	5	1	-5	0.6	41
CC1(C)NC(=O)N(CCOc2ccc3c(c2)CCC3)C1=O	72*	0.3	nt	0.8	21
CCOC(=O)c1c2c(c(=S)n(-c3ccccc3)c1N)CCC2	60*	0.4	-2	0.5	54*
COc1ccccc1CNC(=O)COC(=O)c1cnccn1	67*	0.3	-7	1	4
CCOc1ccc(S(=O)(=O)NCc2ccco2)c2ccccc12	64*	0.4	6	1.1	-14
CN(CC(=O)N1CCN(c2ccccn2)CC1)S(=O)(=O)c1ccccc1	32	0.7	0	0.8	19
COc1ccc2c(C=Nc3c(C)n(C)n(-c4ccccc4)c3=O)c(O)n(Cc3ccco3)c(=O)c2c1	60*!	0.4	3	0.3	72*!
CCOC(=O)c1ccc(NS(=O)(=O)c2ccc3[nH]c(=O)[nH]c3c2)cc1	29	0.7	2	0.2	75*
Fc1ccc(-n2nnnc2-c2cnc(-c3cccs3)nc2C(F)(F)F)cc1	34	0.7	-3	0.1	86*
Cc1ccccc1NC(=S)NCCc1ccccn1	22	0.8	-4	0.8	24
COc1cc(Br)cc2cc(C(=O)N3CCN(c4ccccn4)CC3)c(=O)oc12	74*	0.3	-2	0.4	57*
CC1=NN(C(=O)c2ccc(C)cc2)C(O)(C(F)(F)OC(F)(F)F)C1 (stereo not given)	20	0.8	2	0.9	13
COc1cc(OC)c(NC(=O)CCNC(=O)Cn2ccc3ccccc3c2=O)cc1Cl	1	1	-4	0.9	10
CN1CCOCCOCCN(C)C(=O)N2CCOCCOCCN(CCOCC2)C1=O	12	0.9	2	0.9	15
C=CCn1c(C)cc(C(=O)CSc2nnc3c(Cl)cc(Cl)cn23)c1C	78*	0.2	-1	1.9	-88
CC(=O)N1CCc2cc(S(=O)(=O)NCCC(=O)NCCc3ccc(C)cc3)ccc21	6	0.9	nt	0.4	59*
SMILES	CYP2C19 inhib	CYP2C19 activ	EphB4 ephrin blk	CYP2C9 activ	CYP2C9 inhib
CC1CCN(C(=O)CSc2nnc(-c3cccnc3)n2C2CCCCC2)CC1	42	0.6	2	0.8	15
CCCCOc1ccc(CN2CCC(O)CC2)cc1	19	0.8	-5	0.8	23
Brc1ccc(-c2nn3c(-c4ccco4)nnc3s2)o1	36	0.6	-1	1.1	-11
Cc1ccc2c(C(=O)CN3CCSCC3)c(C)[nH]c2c1	18	0.8	-5	0.9	7
COc1nc(-c2ccc(Cl)cc2)ccc1-c1noc(-c2ccco2)n1	8	0.9	-4	0.7	31
Cc1nc2ccccn2c1-c1csc(NCc2ccco2)n1	72*	0.3	3	0.4	59*
COc1ccc(N(CC(O)Cn2c3ccccc3c3ccccc32)S(=O)(=O)c2ccccc2)cc1 (stereo not given)	83*	0.2	-1	0.3	70*
Cc1csc(SCc2nnc(-c3ccc(Cl)cc3)o2)n1	62*	0.4	-2	0.8	24
O=C(CSc1ccc2ccccc2c1)Nc1ccncc1	97*	0	-4	0	95*
COC(=O)C1=C(C)NC2=C(C1c1ccc(O)cc1)S(=O)(=O)c1ccccc12 (stereo not given)	62*	0.4	6	0.1	87*
O=C1CC(C(=O)O)S/C(=N\NC(=O)c2ccccc2)N1 (stereo not given)	2	1	4	1	3
O=C(O)COc1ccccc1O	-4	1	3	1.1	-8
Cc1cc(C)c(NC(=O)COc2ccccc2C(=O)Nc2ccc3c(c2)oc2ccccc23)c(C)c1	37	0.6	4	0	97*
COC(=O)CSc1nnc(C2COc3ccccc3O2)n1-c1ccccc1 (stereo not given)	58*	0.4	7	0.8	16
CN(C)S(=O)(=O)Nc1ccc2c(c1)OCO2	76*	0.2	nt	0.8	25
COc1ccccc1NC(=O)CSc1nc2ccccc2cc1Cc1ccccc1	99*	0	1	0.4	55*
c1ccc(Cc2nnc(Sc3ccccc3)c3ccccc23)cc1	32	0.7	4	0.7	30
CSc1ccc(-c2nc(CSCC(=O)N3CCOCC3)c(C)o2)cc1	9	0.9	0	0.9	8
COC(=O)c1ccc(COc2cccc(OC)c2)o1	47	0.5	2	0.9	11
Cc1nn(-c2nc3ccccc3n2Cc2ccccc2)c2c1C(=O)CC(C)(C)C2	53*	0.5	3	0.3	66*
CCOc1cc(S(=O)(=O)N(CC)CC)c(OCC)cc1-n1cnnn1	11	0.9	-1	0.7	30
Cn1c(CCC(=O)Nc2ccc(N3CCOCC3)cc2)nc(=O)c2ccccc21	4	1	2	1	4
Cc1ccc(N2C(N)=C(C#N)C(c3cccnc3)C3=C2CC(C)(C)CC3=O)cc1 (stereo not given)	23	0.8	8	0.5	52*
COc1ccc(N(CC(=O)NCCC2=CCCCC2)S(C)(=O)=O)cc1	57*	0.4	-9	0.3	69*
Cc1cc(C)n(S(=O)(=O)c2ccc3ccccc3c2)n1	61*	0.4	-5	2.3*	-133
COC(=O)c1c(N(S(C)(=O)=O)S(C)(=O)=O)sc2c1CCN(c1ncc(C(F)(F)F)cc1Cl)C2	24	0.8	4	0.6	36
Cc1cc(C)n(CC(O)Cn2c3ccccc3c3ccccc32)c(=O)n1 (stereo not given)	84*	0.2	-9	0.3	72*
Cc1cc(Nc2nc3ccccc3nc2Cl)n(-c2ccccc2C)n1	89*	0.1	1	0.5	49
CC1CCc2nc3ccc(S(=O)(=O)N4CCC(C(=O)NC5CCCC5)CC4)cc3c(C(=O)O)c2C1 (stereo not given)	28	0.7	-5	0.4	60*
CN(Cc1ccccc1)c1nc2c(c(=O)[nH]c(=O)n2C)n1Cc1ccccc1	9	0.9	-6	0.7	33
